# Experimental data: ChEMBL document CHEMBL3988442, “University of Dundee, Small-Polar-MMV Screening Library” (2021)
# Screen size: about 48,000 compounds; about 13,000 (27%) showed an effect of 50% or more. Some of the results follow.
# Test system: Wolbachia pipientis
# Assay: Anti-Wolbachia Cell-Based Screen
# Type: functional
# Parameters: scale not given: in the data most compounds retested in dose-response had high values
# Settings: 5 µM
row,SMILES,Percent Effect
1,CCC1=NN2C(=N)/C(=C\c3cccn3-c3cccc(Cl)c3)C(=O)N=C2S1,116.1%
2,CN1CCCC[C@@H]2[C@H]1[C@@H](c1ccccc1)CCN2C(=O)c1cnccn1,3.186%
3,Cc1ocnc1CNC(=O)Nc1ccc(N2CCOC(C)C2)cc1 (configuration not stated),105.8%
4,CN(Cc1nc2ccccc2n1C)CC1CCCN1c1cccnn1 (configuration not stated),-5.038%
5,CCNc1ccnc(NCC2CNCCO2)n1 (configuration not stated),-11.04%
6,Cc1cc(N(C)C)nc(N2CCCC2c2cc(C)on2)n1 (configuration not stated),41.35%
7,Cc1ccc(CN2CC[C@H]3[C@H]2CCN3S(C)(=O)=O)s1.O=C(O)C(F)(F)F,-3.604%
8,Cc1nc(CN2CC(=O)N(C)c3ccccc3C2=O)no1,7.895%
9,Cc1nc(CNC(=O)CCCc2cccs2)no1,-18.16%
10,O=S1(=O)COCCN1CCOc1ccccc1,-11.75%
11,CN(C)CCO[C@H]1CN(Cc2ccco2)[C@@H]2COC[C@H]12.O=C(O)C(F)(F)F.O=C(O)C(F)(F)F,94.89%
12,CCOCC1c2c(cnn2C)CCN1C(=O)c1ccncn1.O=C(O)C(F)(F)F (configuration not stated),-13.88%
13,Cc1ccc(Oc2ncccc2CNC2CCCCC2)cn1,-2.321%
14,O=C(NCCn1ccnc1)c1cccc(Br)c1,8.46%
15,CC(NC(=O)N1CCc2sccc2C1)c1nncn1C (configuration not stated),8.221%
16,COc1ccc(NC(=O)Nc2c(O)c3ccccc3oc2=O)cc1,106%
17,Cn1cc(C(=O)NCc2cn3c(n2)CN(CC2CCOCC2)CC3)cn1.O=C(O)C(F)(F)F,-7.416%
18,O=C(Nc1cn[nH]c1)NC1CCN(c2ccccc2OC(F)F)C1 (configuration not stated),-20.77%
19,O=C(C1CCOCC1)N1C[C@@H](F)[C@@H](OCc2nc3cc(F)ccc3[nH]2)C1,-12.95%
20,CCCN1CCC(NN2CCN(C)CC2)CC1,6.891%
21,CCc1noc(CN2CCN(C(=O)N(C)C)CC2)n1,-9.661%
22,Cc1ccc(N2CCN(c3ccccc3C)CC2C)nn1 (configuration not stated),-2.059%
23,Cc1ccc(CN2CCc3ncnc(-c4ccncc4)c3CC2)o1.O=C(O)C(F)(F)F.O=C(O)C(F)(F)F,96.83%
24,O=C1Nc2ccccc2/C1=C1\CCCN1,133.6%

row,SMILES,Percent Effect
1,COc1ncccc1C(=O)N1CCCC(n2ccnc2C)C1 (configuration not stated),125.3%
2,O=S1(=O)NC(c2ccnc(N3CCOCC3)n2)=Nc2ccccc21,140.3%
3,CCN(C)c1ncnc2c1CCN(C(=O)c1ccoc1C)CC2.O=C(O)C(F)(F)F,0.8996%
4,COCCN1CCC(CNC(=O)C2(c3cccc(C)c3)CC2)CC1,2.355%
5,N#Cc1cccnc1N1CCCC(CO)(Cc2ccccc2F)C1 (configuration not stated),12.54%
6,CS(=O)(=O)CCS(=O)(=O)Cc1cc(Cl)c2c(c1)OCCCO2,-7.786%
7,Cc1cc(C)n(C2CN(CC(=O)N3CCOCC3)C2)n1,-1.985%
8,Cc1nc(N(C)Cc2cccc(O)c2)nc2cc(S(C)(=O)=O)ccc12,-16.37%
9,CN1CCC(NC(=O)c2cc(Br)cc(Cl)c2O)C1=O (configuration not stated),91.47%
10,CN(C)c1ccc(NC(=O)N2CCCC2c2ccsc2)cn1 (configuration not stated),11.58%
11,COc1ccccc1N1CCC(CNCc2ccc(C#N)cc2)C1 (configuration not stated),109.5%
12,CCCC(=O)Nc1ccc(CC(=O)N(CC)CC2CCCCO2)cc1 (configuration not stated),-7.616%
13,Cn1cnnc1C1CCCN(C(=O)NCCn2ccnc2)C1 (configuration not stated),89.71%
14,Cc1nc(CN2CCN(C)C(=O)C23CCN(CC2CCCC2)CC3)cs1,121.4%
15,O=C(c1ccc(NCc2ccco2)nc1)N1CCc2ccccc21,16.32%
16,CC(C(=O)NCC(C)(C)c1ccc2c(c1)OCCO2)n1cncn1 (configuration not stated),97.81%
17,COc1ccc(-c2cccc(-c3ccn(CCN(C)C)n3)c2)nn1,-17.53%
18,Cc1cc(C(=O)N2CC[C@H](N3CCOCC3)[C@H](CCCO)C2)c(C)n1C,-10.4%
19,CCS(=O)(=O)c1ccc(N2CCC(NC(=O)CC3CCCC3)CC2)cc1,-9.103%
20,Cc1nc(C2CCCN2CCOCC2CC2)no1 (configuration not stated),95.01%
21,CC(C)CS(=O)(=O)CC(=O)NC(C)(C)c1cccc(F)c1,8.066%
22,Cc1nc(C)c(C(=O)N2CCCC(n3ccnc3C)C2)s1 (configuration not stated),110.6%
23,NC(=O)c1cnn2c(C3CCN(CCO)CC3)ccnc12,128.9%
24,O=C(COC1CCCCC1)N1CCCC(n2ccnc2)C1 (configuration not stated),76.06%

row,SMILES,Percent Effect
1,Cc1ccc(C(CNCc2c[nH]nc2C)N(C)C)cc1.Cl (configuration not stated),-30.61%
2,CCOc1cccc(CN2CCCn3nc(CNS(C)(=O)=O)cc3C2)c1,-2.285%
3,Cc1cnn(CCNC(C)c2nnc(-c3ccccc3)o2)c1 (configuration not stated),-3.26%
4,Cc1ccccc1CN(Cc1ccncc1)CC(C)C,-4.812%
5,CN1Cc2ccccc2CC2(CCN(c3ncc(F)cn3)CC2)C1=O,-14.24%
6,Cc1nc(N2CCOCC2)nc2c1COCC21CCN(CC2CC2)C1.O=C(O)C(F)(F)F (configuration not stated),1.071%
7,O=C(NCCc1nncn1C1CC1)C1SCCc2ccccc21 (configuration not stated),-2.915%
8,Nc1cc(-c2ccc(C(=O)O)cc2O)c2cc[nH]c2n1,1.335%
9,c1ccc(-c2cc(CN3C[C@@H]4CC[C@H](C3)N(CC3CC3)C4)on2)cc1,2.507%
10,O=C(NCCNc1ccccn1)NC1CCCC1,1.673%
11,Cc1noc(C)c1CN1CCc2ncc(Cn3cccn3)n2CC1.O=C(O)C(F)(F)F,-5.332%
12,COc1ncc(CN2CCC3(CCCN(CC4CCCCC4)C3)C2)cn1 (configuration not stated),96.23%
13,CC(=O)NC1CCN(c2cc(C3CCNCC3)nc(C)n2)C1 (configuration not stated),-6.629%
14,CCCS(=O)(=O)N1Cc2nccn2CC(Cn2cccn2)C1 (configuration not stated),-3.213%
15,CCOC(=O)C(C)NC(=O)CCSc1ccc(F)cc1 (configuration not stated),5.779%
16,NC(=O)C1CCN(C(=O)c2ccccc2OCc2ccccc2Cl)CC1,5.008%
17,O=C(O)C(F)(F)F.O=C(c1ccncc1)N1CCCn2nnc(COCCO)c2C1,26.37%
18,Cc1oc(-c2ccccc2)nc1CC(=O)NC1=NCCS1,-12.38%
19,Cc1cccc(NC(=O)c2cncc(C3CCNCC3)n2)n1,105%
20,COCCCNC(=O)CN(C)Cc1ccc(F)cc1Cl,-11.13%
21,Cc1nc[nH]c1CN(Cc1ccc(F)cc1)C1CC(C)(C)NC(C)(C)C1,102.8%
22,Cn1nc(COCC2CC2)c2c1CN(CC1CC1)CC2.O=C(O)C(F)(F)F.O=C(O)C(F)(F)F,100.4%
23,CC(C)N(Cc1cnn(C)c1)C(=O)c1ccnc(N(C)C)c1,14.77%
24,COc1cc(N2CCc3ncnc(-c4cnn(C)c4)c3CC2)ncn1,-4.032%

row,SMILES,Percent Effect
1,CCNS(=O)(=O)C1CCN(C(=O)c2c(F)cc(F)cc2F)C1 (configuration not stated),-5.983%
2,Cn1c(=O)c2sccc2n(Cc2ccccc2)c1=O,-1.761%
3,COc1cc(CCC(=O)NC2CC2)ccc1OCC(F)(F)F,-6.568%
4,CC(C)c1ccc(N2CCc3onc(-c4ccc(F)c(F)c4)c3C2)nn1,26%
5,CC(C)n1ncc2c1NC(=O)C(C#N)C21CCCC1 (configuration not stated),15.91%
6,CC(C)c1nn(C)c(N(C)C)c1CNCc1cscn1.Cl,-8.215%
7,Cc1cc2c(=O)n3c(nc2s1)CCN(C(=O)c1ccncc1)CC3,-15.49%
8,COCc1nc(N(C)C)ncc1C(=O)Nc1ccn(C)n1,4.031%
9,O=S(=O)(Cc1ccccc1CN1CCOCC(O)C1)c1ccccc1 (configuration not stated),-4.778%
10,CCOCC(=O)N(Cc1ccco1)c1ccc(OC)c(F)c1,-17.42%
11,Cc1ncsc1C(=O)NC1CCN(CC(=O)N(C)C(C)(C)C#N)CC1,-1.04%
12,Cc1cc(C(=O)N2C[C@@H]3COC[C@]3(CN(C)C)C2)sc1C.O=C(O)C(F)(F)F,-22.46%
13,C[C@@H]1CN(S(C)(=O)=O)C[C@]12CCN(Cc1cccnc1)C2=O.O=C(O)C(F)(F)F,104.4%
14,Cn1ccc(C(=O)NCc2cccc(Cn3ccnc3)c2)cc1=O,0.02977%
15,CC(C)Cn1cncc1CNC(=O)c1cccc(CC2CCNCC2)c1,4.276%
16,CC(O)CN1CCC(=O)N(Cc2ccccc2)Cc2ccccc21 (configuration not stated),125.3%
17,CC(=O)NC(C)C(=O)Nc1ccc(OCc2cccc(F)c2)cc1C (configuration not stated),-4.537%
18,O=C(c1ccc2c(c1)[nH]c(=O)n2C1CCCC1)N1CCCSCC1,-3.459%
19,CN(C)C(=O)N1CCN(CCCOc2ccccc2)[C@H]2CS(=O)(=O)C[C@H]21,-34.84%
20,COc1cccc(-n2nnc(C(=O)N3CCCC3)c2C)c1,-5.233%
21,CN1CCC(CNC(=O)c2cccc(C(F)(F)F)c2)c2ccccc21 (configuration not stated),-15.52%
22,COc1cccc(OCC2CCCN(C(=O)CCn3ccnc3)C2)c1 (configuration not stated),-97.21%
23,CC(NCC(=O)Nc1ccc(N2CCCCCC2)cc1)c1cccs1 (configuration not stated),140.9%
24,Cc1cc(C(=O)NCCN2CCCC(C)C2)nn1C(C)(C)C (configuration not stated),95.43%

row,SMILES,Percent Effect
1,CNC(=O)CN1CCC(NC2CSCCc3ccccc32)CC1 (configuration not stated),0.2819%
2,CCCC(=O)N1CCC2(CC1)CN(Cc1cccc(C)n1)C(=O)CO2,88.89%
3,CN(C)C(=O)CN1C[C@@H]2CC[C@H](C1)N(C(=O)CCn1cncn1)C2,-10.88%
4,Cc1noc(C)c1C(=O)N1CCCC(c2nccn2Cc2cscn2)C1 (configuration not stated),-18.15%
5,COCCN(C)C(=O)c1nc2c(s1)CCCN2c1ccc(C)nn1,96.15%
6,NS(=O)(=O)N1CCc2ccc(NC(=O)Cc3ccccc3F)cc21,-18.89%
7,Cc1cccc(CNC2(CCO)CCOCC2)c1C,-7.231%
8,CC(C)c1nsc(N2CCOC3(CCCC3)C2)n1,-27.55%
9,O=C(NCC(=O)N1CC2(CCCC2)c2c(F)cccc21)C1CC1,-3.819%
10,Cc1nc(CCCNC(=O)c2c(F)cccc2Br)n[nH]1,89.06%
11,Cc1ccccc1-c1cncc(C2CCN(CC(=O)N(C)C)CC2)n1,124.8%
12,CCCS(=O)(=O)CCN1CCN(c2cc(F)ccc2F)CC1,-4.475%
13,Cc1ccc(-c2ncc(CN3CCOC(c4ccco4)C3)s2)o1 (configuration not stated),2.096%
14,O=C(Nc1nc[nH]n1)c1cc(-c2ccc(F)cc2)n[nH]1,175.6%
15,COCC(=O)Nc1ccc([C@@H](O)[C@H]2COCC(=O)N2C)cc1,-3.081%
16,CN(C)c1nc(-c2ccncc2)nc2c1CCN(C(=O)[C@H](N)CO)C2,12.11%
17,COCCCN(C)S(=O)(=O)c1ccc(Cl)cc1C#N,-9.182%
18,Cc1cccc(NC(=O)N2CCCn3cnc(CN(C)C(C)C)c3C2)c1.O=C(O)C(F)(F)F,110.9%
19,Cc1nn(C)c(C)c1OCC(=O)N1CCCc2c(F)ccc(F)c21,-4.523%
20,CC(NCc1ccc(Cl)o1)c1nnc2n1CCCC2 (configuration not stated),-1.685%
21,CC(CCSc1ccccc1)N1CCN(C(=O)c2cccs2)CC1 (configuration not stated),0.564%
